From PubChem BioAssay
Sampled rows, rich in hits. Any-hit rate of the full collection: about 10%.
FLuc inh-1 = Firefly luciferase inhibition profiling of diverse chemical library using quantitative high-throughput screening. 2.5% of 76,000 active. Potency, µM (doses to about 115 µM), hits mostly inhibitors. Luciferin 4-monooxygenase (Photinus pyralis), P08659. AID 1347043, 2019. purified P. pyralis luciferase, luminescence, biochemical; note: % is set by controls: 0 for no effect and ±100 for the full control effect; nearly all actives have a fitted effect of over 65% in size
Target sequence (P08659 whole entry, looked up): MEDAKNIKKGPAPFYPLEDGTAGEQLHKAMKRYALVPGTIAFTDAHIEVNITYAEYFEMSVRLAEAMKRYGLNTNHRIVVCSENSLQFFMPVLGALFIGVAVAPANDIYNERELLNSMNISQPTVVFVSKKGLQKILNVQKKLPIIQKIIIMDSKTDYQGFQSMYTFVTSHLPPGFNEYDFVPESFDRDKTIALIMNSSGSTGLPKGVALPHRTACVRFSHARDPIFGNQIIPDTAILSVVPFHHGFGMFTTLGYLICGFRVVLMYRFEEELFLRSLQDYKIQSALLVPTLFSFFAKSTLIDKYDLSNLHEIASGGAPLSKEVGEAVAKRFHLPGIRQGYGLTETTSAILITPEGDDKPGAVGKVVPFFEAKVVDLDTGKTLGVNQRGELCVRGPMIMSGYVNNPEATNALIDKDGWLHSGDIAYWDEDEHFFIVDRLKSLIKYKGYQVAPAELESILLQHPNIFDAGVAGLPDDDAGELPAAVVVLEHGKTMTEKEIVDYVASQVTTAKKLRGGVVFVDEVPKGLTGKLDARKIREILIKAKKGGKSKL
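Inhibitors were tested against purified firefly luciferase in a biochemical, low-substrate format (both substrates at 10uM) and luminescence measured with a CCD imager.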
hNpr1 antagonist = Natriuretic polypeptide receptor (hNpr1) antagonism - Primary qHTS. Potency, µM (highest dose often 46.3 µM), for the others: at the top dose activity change, negative = inhibition, most hits filed as inhibitors. HEK293 hNpr1 GloSensor cGMP, ANP-stimulated luminescence. Atrial natriuretic peptide receptor 1 (Homo sapiens), P16066. AID 1347048, 2019. 1.6% of 76,000 active; calls by dose curve; note: % is set by controls: 0 for no effect and ±100 for the full control effect; nearly all actives have a fitted effect of over 60% in size
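HEK293 cells stably expressing human Npr1 and cGMP GloSensor pGS-40F, loaded 2 h with 2% GloSensor reagent, given compound 30 min at room temperature. Luminescence read before and 20 min after 0.1 nM hNppA.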
HEK cytotox = Cytotoxic Profiling in HEK 293 Cell Line of Diverse Libraries Using Quantitative High-Throughput Screening | HEK 293 viability, ATP luminescence (CellTiter-Glo), 48-72 h | Potency, µM (series often up to 115 µM), without a hit: at the top dose activity change, negative = cytotoxicity, most hits filed as inhibitors | 6.6% of 94,000 active | AID 1345083, 2018; note: % is set by controls: 0 for no effect and ±100 for the full control effect; nearly all actives have a fitted effect of over 60% in size
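qHTS cytotoxicity; HEK 293, 250 cells/well; compound pinned; 48 or 72 hr, 37 degree Celsius, 5% CO2, 95% humidity; CellTiter-Glo, 10 min RT; luminescence (ATP).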
GPT2 inh = Primary qHTS assay for inhibitors of Glutamate pyruvate transaminase 2 (GPT2). Alanine aminotransferase 2 (Homo sapiens), Q8TD30. Recombinant GPT2, coupled pyruvate oxidase/HRP Amplex Red fluorescence. Potency, µM (top dose mostly 57.7 µM), inactives show at the top dose activity change, negative = inhibition, hits mostly inhibitors. 0.25% of 100,000 active; note: % is set by controls: 0 for no effect and ±100 for the full control effect; nearly all actives have a fitted effect of over 60% in size
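Fluorescence read-out: pyruvate from GPT2 turnover coupled to pyruvate oxidase, HRP and Amplex Red (0.2mM ThPP, 0.2U/mL PO and HRP, 50uM Amplex final). Substrates 250uM a-KG, 2mM L-alanine; enzyme 10ng/uL; 30 min RT.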
3T3 cytotox = Cytotoxic Profiling in NIH 3T3 Cell Line of Diverse Libraries Using Quantitative High-Throughput Screening; NIH 3T3 viability, CellTiter-Glo ATP luminescence, 48-72 h; Potency, µM (series often up to 96.7 µM), inactives show at the top dose activity change, negative = cytotoxicity, hits mostly inhibitors; 4.3% of 94,000 active; note: % is set by controls: 0 for no effect and ±100 for the full control effect; nearly all actives have a fitted effect of over 55% in size
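Luminescent ATP readout (CellTiter-Glo, 10 min RT) after 48 or 72 hr compound exposure of NIH 3T3 cells seeded at 400 cells/well in 1536-well format; quantitative HTS.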
FLuc SDR -ATP = Firefly luciferase (FLuc-C-HiBiT) SDR gain of signal screen - without ATP; Purified FLuc-C-HiBiT, Nano-Glo HiBiT luminescence, no ATP; 7.8% of 1,300 active; shares compounds with FLuc inh-1; Potency, µM (doses to about 32.7 µM), without a hit: top-dose activation (signal gain), usual class: activators; note: nearly all actives have a fitted effect of over 55% in size
FLuc SDR ATP = Firefly luciferase (FLuc-C-HiBiT) SDR gain of signal screen - plus ATP; purified FLuc-C-HiBiT + ATP, HiBiT complementation luminescence; 8.7% of 1,300 active; Potency, µM (highest dose often 32.7 µM), inactives show at the top dose activation (gain of signal), hits mostly activators; shares compounds with FLuc inh-1; AID 1963319, 2024;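 note: signal reports ligand binding via conformational change of the enzyme rather than luciferase catalysis; % of control where 0% means no effect; nearly all actives have a fitted effect of over 55% in size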
FLuc inh-2 = Firefly luciferase (FLuc-C-HiBiT) enzymatic inhibition screen - Functional assay; Potency, µM (doses to about 32.7 µM), without a hit: at the highest dose activity change, negative = inhibition, usual class: inhibitors; purified FLuc-C-HiBiT enzyme, luciferin luminescence; shares compounds with FLuc inh-1; 42% of 1,300 active; note: % is set by controls: 0 for no effect and ±100 for the full control effect; nearly all actives have a fitted effect of over 70% in size
The depositor's hits bear a star; i = inactive; ? = inconclusive; . = no result given; [ ] = another dose, or the depositor's remark. Unless noted, calls come from the whole dose curve; as a rule, active = well fitted curve in the direction sought with a large enough effect; inconclusive = small, poorly fitted or top-dose-only effect, or another doubt; inactive = no such curve, though single readings can be large; an effect the other way counts as inactive or inconclusive. Potency is the fitted concentration of half-maximal effect.

SMILES | FLuc inh-1 | hNpr1 antagonist | HEK cytotox | GPT2 inh | 3T3 cytotox | FLuc SDR -ATP | FLuc SDR ATP | FLuc inh-2
COCc1ccc2c(c1)c(OC(C)(C)C(=O)NCCc1ccccn1)nn2Cc1ccccc1 | i | -11% | ? | 1% | ? | . | . | .
COc1cccc(CN2CCNc3cc(-c4ccnc(C)c4)ncc3C2)c1 | 14µM* | -4%[70.6 µM] | 71µM* | 4%[88.5 µM] | ? | 17%[49.3 µM] | 16%[49.3 µM] | ?
C#CCNC(=O)c1cc(C(C)(C)C)c2cccn2n1 | . | . | -30%[172 µM] | -15%[88.5 µM] | -16%[138 µM] | . | . | .
CCN1c2cc(C(=O)Nc3ccc(C)c(F)c3)ccc2C(=O)N2CCCC21 (stereo unspecified) | i | 5% | -18% | i | -20% | . | . | .
CCOC(=O)c1ccc(NC2SC(=O)N(Cc3cccc(C(=O)O)c3)C2=O)cc1 (stereo unspecified) | . | . | . | . | . | 14% | ? | ?
COc1ccc(NC(=O)N2CCc3c(C(=O)NCc4ccncc4)cccc32)cc1 | 1.3µM* | 11µM* | ? | i | ? | 12µM* | 0.88µM* | 0.62µM*
CCCCOC(=O)N1CCC2(CC1)[C@H](C(=O)OCC)[C@@H](OC)C(=O)N2C | . | . | -10% | . | ? | . | . | .
COc1ccc(Br)cc1C(=O)Nc1nc2ccc(F)cc2s1 | . | . | . | . | . | 16% | 11% | -8%
Nc1ccc(C(=O)N2CCCn3nc(C(=O)Nc4ccccc4)cc3C2)cn1 | 7.1µM* | -5% | ? | -12% | -26% | ? | ? | ?
O=C(O)c1cccc(-c2noc(-c3ccc(F)cc3)n2)c1 | . | . | . | . | . | 5µM* | 0.0056µM* | 0.0044µM*
O=C1c2cnc(-c3ccc(F)cc3F)nc2OCCN1CC1CC1 | . | . | . | . | . | 30%[49.3 µM] | ? | ?
CN1CCC(Nc2nccc3c(=O)cc(N(C)c4ccccc4)oc23)CC1 | i | -3%[70.6 µM] | -10%[172 µM] | 5%[88.5 µM] | ? | . | . | .
O=C(O)C1(Oc2ccc3ccccc3c2)CCN(c2ncnc3nc[nH]c23)CC1 | i | 14% | -15% | 3% | -2% | 11% | 12% | -12%
Cc1nn(-c2ccc(C(C)(C)C)cc2)c(C)c1[C@@H]1C=C[C@@H](NC(=O)CC(C)(C)CC(=O)O)C1 | ? | 1% | i | i | ? | . | . | .
COc1ccc(Cn2c(=O)c(C(=O)NCC(F)F)nc3cccnc32)cc1 | . | . | i | i | -4% | . | . | .
COc1ccc(C(=O)Nc2nc3c(s2)C[C@@H]2[C@](C)(CO)[C@H](O)CC[C@@]2(C)[C@@H]3CC(=O)N(C)Cc2ccccc2)cc1 | i | -15% | ? | -2% | ? | . | . | .
Cc1c(-c2ccccc2F)[nH]c2ccc(CNC(=O)C3CCCN(C(N)=O)C3)cc12 (stereo unspecified) | 3.5µM* | -5% | ? | -13% | ? | 31% | ? | 5.6µM*
COC[C@@H]1CN(C(=O)Cc2ccccc2Cl)C[C@H]1c1ccncc1 | i | -10% | -20% | i | -35% | . | . | .
COc1ccccc1-c1cc(C(=O)NCC2CCCCC2)c2cnn(C)c2n1 | . | . | -2% | . | -17% | . | . | .
O=C(CC1CCN(C(=O)CCC2CCCCC2)C1)NCc1ccccc1 (stereo unspecified) | i | -7% | ? | i | -23% | . | . | .
CCC(=O)N(C1CCOCC1)C1CCN(Cc2ccc[nH]2)CC1 | i | -9% | -11% | i | -14% | . | . | .
O=C(O)c1ccnc(-c2ccnc(NCCN3CCCCC3=O)n2)c1 | 1.4µM* | -3% | i | i[11.5 µM] | -4% | 20% | 11µM* | ?
COCc1ccc2c(c1)c(OC(C)(C)C(=O)NCCCn1ccnc1)nn2CCC(C)C | i | 0% | -9% | -7% | ? | . | . | .
Clc1ccccc1Cc1cn2cc(-c3ccccc3)nc2s1 | . | . | . | . | . | ? | ? | 0.44µM*
COc1ccc(C(=O)N2CCC(c3n[nH]c(=O)n3-c3ccc(C)cc3)CC2)cc1 | i | -2% | -4% | i | ? | . | . | .
SMILES | FLuc inh-1 | hNpr1 antagonist | HEK cytotox | GPT2 inh | 3T3 cytotox | FLuc SDR -ATP | FLuc SDR ATP | FLuc inh-2
COCC1CN(C)CC12CCN(C(=O)c1nccc3ccccc13)CC2 (stereo unspecified) | i | -18% | ? | i | 0% | . | . | .
Cc1ccc(-c2noc([C@@H]3Cc4nc[nH]c4CN3CC3CCCCC3)n2)cc1 | ? | 1%[70.6 µM] | 63µM* | 0%[88.5 µM] | 71µM* | . | . | .
CCOc1ccccc1NC(=O)N1CCC(N2CC(OCC3CC3)C23CCOCC3)CC1 (stereo unspecified) | . | . | -6% | -11% | -12% | . | . | .
Brc1ccc(-c2cn3cc(Cc4ccccc4)sc3n2)cc1 | . | . | . | . | . | 22% | 15% | ?
CCc1ccc(NC(=O)C2CCN(C(=O)c3ncn4c3COC(c3ccccc3)C4)CC2)cc1 (stereo unspecified) | 5µM* | -17% | ? | 3% | -27% | 13% | ? | 3.9µM*
CN(C)C(=O)c1ccc(-c2cccc(-c3ccn(CC4CC4)n3)c2)o1 | 7.1µM* | ? | ? | ? | ? | 24% | ? | 7.9µM*
